Among the data in PubChem BioAssay are z-score values, retold here.

The source made the active and inactive calls.

The nature of the first assay: budding yeast growth changes without added modifier – OD600, strain BY4716, 24 h, basal condition, primary screen (AID 1173). The conditions noted are these: S. cerevisiae BY4716 growth, OD600, 24 h; higher = more signal, called active from +8 up or from −8 down.
Consider `O=C(c1ccccc1)N1Cc2ccccc2[C@@H]2OC(c3ccc(OCCCO)cc3)=N[C@]2(Cc2ccccc2)C1=O`, for which the z-score was -0.485 (inactive).
On the same count and under the same terms, as for `COc1ccc(C(=O)Nc2ccc(CN3C(=O)[C@@]4(O[C@@H](CCO)[C@H]([Si](C)(C)c5ccc(OC)cc5)[C@H]4C)c4ccccc43)cc2)cc1`, the figure is -3.8 (inactive); as for `COc1ccc([Si](C)(C)[C@H]2[C@H](CCn3cc([C@H](O)c4ccccc4)nn3)O[C@@]3(C(=O)N(Cc4cccc(N5CCOC5=O)c4)c4ccccc43)[C@@H]2C)cc1`, 0.548 (inactive).
On the same count and under the same terms, as for `CCCC=C(CCC)[C@@H](NS(=O)(=O)c1cccs1)c1ccc(C(=O)OC)cc1`, the figure is 0.91 (inactive); as for `O=C(NCc1ccccc1)[C@@]1(Cc2ccccc2)N=C(c2ccc(OCCCO)cc2)O[C@H]1c1ccccc1`, 0.629 (inactive).
For `COC(=O)c1c(CC[C@@H](CO)NC(=O)N[C@@H](C)Cn2cc(C3(O)CCCCC3)nn2)oc(C(C)=O)c1C(=O)OC`, the z-score was -2.52 (inactive).
For `O=C1O[C@H](c2ccccc2)[C@H](c2ccccc2)N2[C@H]1[C@@H](C(=O)O)[C@]1(C(=O)Nc3ccc(C#CCCO)cc31)[C@H]2c1ccc(O)cc1`, the z-score is -0.326 (inactive).
With `CC(C)C[C@H]1NC(=O)[C@@]23C(=O)N[C@@H](Cc4ccccc4)C2[C@H](C)[C@@]2(C)O[C@H]2C3/C=C/C/C=C\CNC(=O)[C@H](Cc2ccccc2)NC1=O` (some centres undefined), the z-score was 0.0247 (inactive).
Same read-out and setting: as for `COc1ccc(C#Cc2ccc3c(c2)[C@]2(C(=O)N3)[C@H](c3ccccc3OCCO)N3[C@H](c4ccccc4)[C@H](c4ccccc4)OC(=O)[C@H]3[C@@H]2C(=O)O)cc1`, the figure is 1.75 (inactive).

A short description of a further assay: viability profiling in MM1S myeloma cells – cell-based, resazurin fluorescence, basal, 24 h, PK04 Diversity Set, profiling panel (AID 1174).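 Further: MM1S multiple myeloma cell line; test concentration not given here.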 Conditions: higher = more signal, called active from +8 up or from −8 down. (In general: Resazurin is reduced to fluorescent resorufin, in cell work by metabolically active cells.)
In the case of `CCOC(=O)C[C@H]1[C@H](OC(=O)Cc2ccc3c(c2)OCO3)[C@@H](NC(=O)c2ccc(-c3ccccc3)cc2)c2cc(OCCCO)ccc2N1C(=O)Cc1ccc(OC)cc1`, the z-score was 0.322 (inactive).
On the same count and under the same terms, the result for `C=CCNC(=O)[C@H]1[C@@H]2C(=O)O[C@@H](c3ccccc3)[C@@H](c3ccccc3)N2[C@@H](c2ccc(O)cc2)[C@]12C(=O)N(C(=O)OCCOC)c1ccc(C#CCNC(N)=O)cc12` reads 0.244 (inactive); that for `NCCCCCNC(=O)[C@@H]1C[C@@H]2C(=O)NCC(=O)N2[C@@H]1c1ccc(O)cc1`, 0.236 (inactive); that for `C[N+](C)(C)CCCC[C@@H]1NC(=O)[C@@H]2C[C@H](C(=O)NCCCCCN)[C@H](c3cccc(OCCO)c3)N2C1=O`, -1.23 (inactive).
As for `COc1cc(CO)cc(I)c1O[C@H]1C=C(C(=O)NCCO)C[C@@H](N(CCN2CCOCC2)C(=O)C2CCOC2)[C@@H]1O` (some centres undefined), the z-score was 0.85 (inactive).
Turning to `[N-]=[N+]=NCc1ccccc1[C@@H]1OC(c2ccc(OCCCO)cc2)=N[C@]1(Cc1ccccc1N=[N+]=[N-])C(=O)N1CCOCC1`, the z-score was -1.21 (inactive).
Same read-out and setting: the result for `O=C1NCC(=O)N2[C@@H]1C[C@@H](C(=O)O)[C@H]2c1cccc(OCCO)c1` reads -0.159 (inactive); that for `COc1ccc([Si](C)(C)[C@H]2[C@H](CCO)O[C@@]3(C(=O)N(Cc4ccc(N5C(=O)COc6ccccc65)cc4)c4ccccc43)[C@@H]2C)cc1`, -4.21 (inactive); that for `O=C1c2ccccc2[C@@]2(Cc3ccccc3N(CCN3CCOCC3)C2=O)[C@H](c2ccc(CO)cc2)N1Cc1ccccc1`, 0.757 (inactive).
Consider `COc1ccc([Si](C)(C)[C@@H]2[C@@H](CC(=O)N3Cc4ccccc4C[C@H]3CO)O[C@]3(C(=O)N(C)c4c(Br)cc(C)cc43)[C@H]2C)cc1`, for which the z-score was -6.01 (inactive).
On the same count and under the same terms, the result for `CCOC(=O)C[C@H]1[C@H](OC(=O)Cc2ccc3c(c2)OCO3)[C@@H](NC(=O)c2ccc3ccccc3c2)c2cc(OCCCO)ccc2N1C(=O)c1ccccc1` reads -1.09 (inactive); that for `CN1C(=O)C2C=CC(C(O)c3ccccc3)N(Nc3ccccc3)C2C1=O` (centres undefined), -1.83 (inactive); that for `CC(C)c1ccc(NN2C(C(O)C(c3ccccc3)c3ccccc3)C=CC3C(=O)N(c4ccccc4)C(=O)C32)cc1` (centres undefined), -1.35 (inactive).
Same read-out and setting: the result for `C=C(CCCC)C(=O)CC[C@H](OC(=O)c1cccnc1)c1ccccc1OCCO` reads -2.19 (inactive).
Still for that read-out and setting: the result for `CC(C)[C@@H](CO)NC(=O)[C@H]1[C@@H](c2ccccc2)N(c2ccccc2)O[C@@H]1C` reads 0.751 (inactive).
In the case of `CCOC(=O)[C@H]1CC=C2CC1C(=O)N1CCC[C@@H]1[C@@H]2O[Si](C)(C)C(C)(C)C` (some centres undefined), the z-score was 0.425 (inactive).
For `O=C(O)[C@@]1(CCS(=O)(=O)c2ccccc2)COC(c2ccc(OCCCO)cc2)=N1`, the z-score is -0.21 (inactive).
Still for that read-out and setting: the result for `CCOC(=O)[C@H]1C/C=C/C[C@H](C(=O)OCC)C(=O)O[C@H]2[C@@H](OC)O[C@H](CO)[C@@H](OC(=O)Nc3ccc(C#N)cc3)[C@@H]2OC1=O` reads -8.87 (active); that for `COCCOC(=O)N1C(=O)[C@@]2(c3cc(C#CC4=CCCCC4)ccc31)[C@H](C(=O)N1CCc3cc(OC)c(OC)cc3C1)[C@H]1C(=O)O[C@H](c3ccccc3)[C@H](c3ccccc3)N1[C@@H]2c1ccc(OCCO)cc1`, 0.516 (inactive); that for `C#CCN(CC=C(C)C)[C@H](CO)c1ccccc1`, 0.101 (inactive).
As for `COc1ccc(C(O)C2C=CC3C(=O)N(c4ccccc4)C(=O)C3N2Nc2ccccc2F)cc1OCc1ccccc1` (centres undefined), the z-score was -1.66 (inactive).
For `COc1ccc(C(=O)Nc2ccc(CN3C(=O)[C@@]4(O[C@@H](CC(=O)N5CCC[C@H]5CO)[C@H]([Si](C)(C)c5ccc(OC)cc5)[C@H]4C)c4ccccc43)cc2)cc1`, the z-score was -0.675 (inactive).
Regarding `CCOC(=O)C=Cc1cc([N+](=O)[O-])ccc1O`, the z-score is -0.912 (inactive).
For the compound `CCOc1cc(C(O)C2C=CC3C(=O)N(c4ccccc4)C(=O)C3N2Nc2ccccc2)ccc1O` (centres undefined), the z-score is -1.07 (inactive).
In the case of `CCOC(=O)C[C@H]1[C@H](OC(=O)c2cc3ccccc3oc2=O)[C@@H](NC(=O)Cc2ccc(OC)cc2)c2cc(OCCCO)ccc2N1C(=O)c1ccccc1`, the z-score was -0.218 (inactive).
On the same count and under the same terms, as for `O=C(NCc1ccc(F)cc1)[C@H]1C[C@H]2C(=O)N[C@@H](Cc3ccccc3)C(=O)N2[C@H]1c1ccc(O)cc1`, the figure is 0.396 (inactive); as for `O=C(c1ccccc1)N1Cc2ccccc2[C@@H]2OC(c3ccc(OCCCO)cc3)=N[C@]2(Cc2ccccc2)C1=O`, -1.79 (inactive).
Still for that read-out and setting: the result for `COc1ccc(C(=O)Nc2ccc(CN3C(=O)[C@@]4(O[C@@H](CCO)[C@H]([Si](C)(C)c5ccc(OC)cc5)[C@H]4C)c4ccccc43)cc2)cc1` reads -9.13 (active).
For the compound `COc1ccc([Si](C)(C)[C@H]2[C@H](CCn3cc([C@H](O)c4ccccc4)nn3)O[C@@]3(C(=O)N(Cc4cccc(N5CCOC5=O)c4)c4ccccc43)[C@@H]2C)cc1`, the z-score is -1.59 (inactive).
`CCCC=C(CCC)[C@@H](NS(=O)(=O)c1cccs1)c1ccc(C(=O)OC)cc1`: the z-score was 1.18 (inactive).
Still for that read-out and setting: the result for `O=C(NCc1ccccc1)[C@@]1(Cc2ccccc2)N=C(c2ccc(OCCCO)cc2)O[C@H]1c1ccccc1` reads -1.67 (inactive).
Same read-out and setting: the result for `COC(=O)c1c(CC[C@@H](CO)NC(=O)N[C@@H](C)Cn2cc(C3(O)CCCCC3)nn2)oc(C(C)=O)c1C(=O)OC` reads -0.131 (inactive); that for `O=C1O[C@H](c2ccccc2)[C@H](c2ccccc2)N2[C@H]1[C@@H](C(=O)O)[C@]1(C(=O)Nc3ccc(C#CCCO)cc31)[C@H]2c1ccc(O)cc1`, 1.5 (inactive).
On the same count and under the same terms, the result for `CC(C)C[C@H]1NC(=O)[C@@]23C(=O)N[C@@H](Cc4ccccc4)C2[C@H](C)[C@@]2(C)O[C@H]2C3/C=C/C/C=C\CNC(=O)[C@H](Cc2ccccc2)NC1=O` (some centres undefined) reads 0.333 (inactive); that for `COc1ccc(C#Cc2ccc3c(c2)[C@]2(C(=O)N3)[C@H](c3ccccc3OCCO)N3[C@H](c4ccccc4)[C@H](c4ccccc4)OC(=O)[C@H]3[C@@H]2C(=O)O)cc1`, -3.05 (inactive).
